Source: PubChem BioAssay
G9a block: G9a (human) methyltransferase inhibition; 350,000 tested, 8.8% active; G9a H3K9 monomethylation, AlphaScreen, 2 h; Q96KQ7; Potency, µM (series often up to 102 µM), inactives show at the highest dose activity, negative = inhibition, most hits filed as inhibitors; also: potency is read from the fitted curve at half-maximal effect; % is scaled to controls: 0 for no effect and ±100 for the full control effect; nearly all actives have a fitted effect of over 75% in size
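Using a bead-based AlphaScreen, monomethylated H3K9 product from 2 h room-temperature reactions (G9a 20 nM, peptide 500 nM, SAM 20 uM) was detected with 0.5 ug/mL rabbit anti-H3K9me1 antibody.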
BAZ2B inh: inhibitors of human BAZ2B bromodomain; 360,000 tested, 4.4% active; AlphaScreen BAZ2B-H3K14Ac peptide displacement; AID 504333; Potency, µM (highest dose often 114 µM), without a hit: at the highest dose activity change, negative = inhibition, hits mostly inhibitors; Q9UIF8; also: potency is read from the fitted curve at half-maximal effect; % is scaled to controls: 0 for no effect and ±100 for the full control effect; nearly all actives have a fitted effect of over 60% in size
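AlphaScreen displacement: compounds (up to 110uM) incubated 30 min at room temperature with a preformed 50 nM BAZ2B/50 nM biotinylated H3K14Ac peptide complex in PBS pH 7.4 with Tween-20. Donor and acceptor beads at 10 ug/mL final added, 20 min light-protected before reading.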
JMJD2A Tudor inh: inhibitors of human JMJD2A Tudor domain; O75164; AID 504339; Potency, µM (top dose mostly 114 µM), for inactives: at the highest dose activity change, negative = inhibition, actives largely listed as inhibitors; AlphaScreen JMJD2A-Tudor / H3K4me3 peptide binding; 390,000 tested, 4.4% active; also: potency is read from the fitted curve at half-maximal effect; % is scaled to controls: 0 for no effect and ±100 for the full control effect; nearly all actives have a fitted effect of over 50% in size
HP1b chromo inh: HP1-beta chromodomain-methylated histone interaction inhibition. 390,000 tested, 0.56% active. Potency, µM (highest dose often 114 µM), for inactives: top-dose activity change, negative = inhibition, usual class: inhibitors. AlphaScreen HP1-beta / biotin-H3K9me3 peptide binding; also: potency is read from the fitted curve at half-maximal effect; nearly all actives have a fitted effect of over 70% in size
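Compound inhibition of the preformed complex between 50 nM HP1-beta and 50 nM biotinylated H3K9me3 peptide was read by AlphaScreen. Buffer was PBS pH 7.4 with 0.01% Tween-20. Incubations ran 30 min at room temperature, with 10 ug/mL donor/acceptor beads.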
CtBP-E1A blk: CtBP/E1A binding inhibition. AlphaScreen GST-E1A/His-CtBP binding, 1536-well; hits give low values. activity change, % (no concentration beside the values). 340,000 tested, 0.49% active; in the data active = activity change below about -65%; inconclusive = mostly about -30% to -63%; also: % is scaled to controls: 0 for no effect and ±100 for the full control effect
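AlphaScreen with 125 nM GST-E1A and 125 nM His-CtBP (5X stocks) in Tris pH 8.0, 300 mM NaCl, BSA, Tween 20, TCEP. Compounds preincubated 2 h at 37 deg C, then glutathione donor/nickel acceptor beads added for 1 h at 37 deg C in dark.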
Six1-Eya2 inh: blocks human Six1 binding to Eya2 | AlphaScreen GST-Six1/His-Eya2 binding, biochemical; hits give low values | 360,000 tested, 0.56% active | activity change, % (no concentration beside the values) | AID 651725; in the data active = activity change below about -65%; inconclusive = mostly about -30% to -63%; also: % is scaled to controls: 0 for no effect and ±100 for the full control effect
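AlphaScreen luminescence read after one hour at 37 °C in darkness. Pin-transferred compounds met GST-Six1 and His-Eya2 protein (5X stock 250 nM/500 nM) plus glutathione donor and Ni-chelate acceptor beads (5X, 50 ug/mL).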
* hit, by the source's call; ? = inconclusive; nt = no result shown; [ ] = dose if it differs, or a comment. Most compounds without a hit are left out; they make up all but 10% or so of the library. Unless noted, calls follow the shape of the dose curve; as a rule, active = well fitted inhibition curve with a large enough effect; inconclusive = small, poorly fitted or top-dose-only effect; inactive = no such curve, though single readings can be large or run the other way.

SMILES	G9a block	BAZ2B inh	JMJD2A Tudor inh	HP1b chromo inh	CtBP-E1A blk	Six1-Eya2 inh
O=C(O)c1ccccc1N/N=C/c1c(Sc2nnnn2-c2ccccc2)nc2ccccn2c1=O	39.8µM*	44.7µM*	?	-24.9%	-1.5	0.8
CN(C)S(=O)(=O)c1cccc(NC(=S)NC(=O)c2ccco2)c1	39.8µM*	-5.6%	?	17.8%	0.1	-0.6
Cc1cc(C)c2c(=O)[nH]c(SCc3ccc([N+](=O)[O-])cc3)nc2n1	-36.9%	-1.4%	-9.7%	28.4%	-2.2	-26.3
COc1cccc(CC(=O)OCC(=O)N2CCN(c3ccc(F)cc3)CC2)c1	nt	5.3%	-7.3%	5.1%	-25.8	1.7
C#Cc1ccc(C(=O)Nc2ccc(N3CCC(C)CC3)c(C(N)=O)c2)cc1	3.5%	27.2%	-19.7%	17.3%	nt	1.1
Cc1ccc(-n2c(C)cc(/C([O-])=C(/C(=S)Nc3ccc(F)c(Cl)c3)[n+]3ccccc3)c2C)cc1	?	?	-32.8%[57.1 µM]	-13.1%	-18.9	-23.0
CN1N=C(C(=O)N2CCc3c([nH]c4ccccc34)C2c2ccccc2Cl)CCC1=O (centres undefined)	?	-14.8%	31.6µM*	-22.6%	0.6	-0.4
O=C(CN(C(=O)CCC(=O)Nc1nccs1)c1cccc(F)c1)NCCc1ccccc1	16.4%	1.5%	8.7%	16.7%	-15.5	5.4
O=C(CC1C(=O)NCCN1Cc1ccccc1C(F)(F)F)NC1CCCC1 (centres undefined)	44.7µM*	-18.5%	-9.0%	39.4%	1.1	1.6
COc1ccc2nc(NC(=O)c3ccc(S(=O)(=O)N4CCC(C)CC4)cc3)sc2c1	3.8%[59 µM]	0.0%	-16.2%	12.7%[57 µM]	nt	nt
C=CCn1c(CNC(=O)c2cccs2)n[nH]c1=S	25.1µM*	22.2%	?	15.1%	-8.1	9.6
NC(=O)c1cc[n+](CC2=C(C(=O)O)N3C(=O)[C@@H](NC(=O)C(c4ccccc4)S(=O)(=O)[O-])[C@H]3SC2)cc1 (some centres undefined)	-12.8%	2.1%	1.12µM*	?	-7.1	?
C#CCOCCOCCOCCNc1nc(N2CCN(C(=O)[C@H]([C@@H](C)O)n3cc(CCCCN)nn3)CC2)nc(N2CCN(C(=O)[C@H](C)n3cc(CCCN=C(N)N)nn3)CC2)n1	?	-4.5%	-27.6%	23.4%	0.0	7.6
CN(Cc1ccccc1)C(=O)COC(=O)C1CCN(S(=O)(=O)c2cccs2)CC1	-5.4%	nt	-0.7%	12.3%	1.6	3.0
Cc1ccccc1Nc1nc(N)[nH]c(=O)c1N=O	nt	nt	nt	nt	-86.4*	?
O=c1c(-c2cc(-c3ccccc3)nc3c2COc2ccc(Cl)cc2-3)coc2ccc(F)cc12	-10.6%[59 µM]	-37.7%	-17.9%	6.0%	nt	nt
COC(=O)C1CCN(CC(=O)NC(=O)Nc2ccccc2F)CC1	nt	nt	0.0%	5.9%	0.1	-9.5
COc1ccc(Cl)cc1NC(=S)N(Cc1ccccc1C)CC1CCC(C(=O)O)CC1 (centres undefined)	28.2µM*	5.8%	-14.2%	8.4%	-1.4	-8.5
Cn1cccc1/C=N/n1c(-c2ccc(Cl)cc2)n[nH]c1=S	?	3.2%	-15.8%	35.2%	-8.4	-6.0
O=C(Cn1nnc2ccccc2c1=O)NCCc1ccc(F)cc1	2.1%[59 µM]	-28.7%	nt	nt	nt	nt
COC(=O)c1c(NC(=O)CSc2nnc(-c3ccco3)n2C)sc(C)c1C	-13.1%[59 µM]	-8.7%	79.4µM*	?	3.0	-1.3
CC(Sc1ccc2ccccc2n1)C(=O)O (centres undefined)	50.1µM*	2.1%	-11.0%	25.3%	0.7	-4.7
Cc1cccc(-n2c(-c3csc(C)c3)n[nH]c2=S)c1	0.316µM*	-33.1%	11.2µM*	?	5.8	-2.0
C#CCOCCOCCOCCNc1nc(N2CCN(C(=O)C([C@@H](C)O)n3cc([C@@H](N)CCCCN)nn3)CC2)nc(N2CCN(C(=O)C([C@@H](C)O)n3cc([C@@H](N)CCCCN)nn3)CC2)n1 (some centres undefined)	nt	nt	50.1µM*	27.4%	-9.4	-20.5
COc1cc2c(C(=O)NCc3ccc(C)o3)cn(CC(C)C)c(=O)c2cc1OC	44.7µM*	4.4%[57.1 µM]	-21.2%	10.2%	-8.8	-0.9
SMILES	G9a block	BAZ2B inh	JMJD2A Tudor inh	HP1b chromo inh	CtBP-E1A blk	Six1-Eya2 inh
CCC(=O)Nc1ccc(NCc2ccc(-c3ccccc3)cc2)cc1	25.1µM*	-26.8%	?	4.3%	3.1	-23.7
Cc1[nH][nH]c(=O)c1C(c1ccc(-c2ccccc2C(=O)O)o1)c1c(C)[nH][nH]c1=O	3.55µM*	35.5µM*	89.1µM*	-0.9%	0.9	?
Cc1ccc(S(=O)(=O)NCc2ccc(C(=O)NCCN(Cc3ccccc3)C(C)C)cc2)cc1	3.5%	?	-25.5%	23.1%	-2.1	-2.0
C/C(=C\C(=O)Nc1cscc1C)C(=O)O	nt	-11.6%	-12.1%	21.7%	5.6	7.7
COc1ccc(N2CC(C(=O)Nc3cc(C(F)(F)F)ccc3N3CCCC3)CC2=O)c(OC)c1 (centres undefined)	?	-27.3%	-17.3%	1.1%	2.8	-9.5
CCSC1=C(C#N)C(c2ccccc2Cl)C(C(=O)c2cccs2)C(O)(C(F)(F)F)N1 (centres undefined)	10µM*	-8.4%	-16.8%[57.1 µM]	44.9%	-0.8	-5.1
O=C1CCC(=O)N1c1nc2n(n1)C(c1ccccc1)C=C(c1ccc(Br)cc1)N2 (centres undefined)	25.1µM*	?	?	41.6%	1.5	-4.4
O=C(COc1ccc([N+](=O)[O-])cc1)NNC(=S)NC(=O)c1ccc(Br)cc1	2.82µM*	1.5%	50.1µM*	?	0.0	-1.1
CCn1cc(/C=C/C(=O)Nc2ccn(Cc3c(F)c(F)cc(F)c3F)n2)cn1	44.7µM*	-6.1%	-24.9%	7.7%	0.0	-11.0
Cc1cc(C)c2nc3s/c(=C/c4ccccc4)c(=O)n3c2c1	1.26µM*	3.4%	nt	nt	nt	nt
CC(=O)Nc1nc(C)c(-c2csc(Nc3cccc([N+](=O)[O-])c3)n2)s1	20.3%[59 µM]	-1.9%	-7.9%	34.9%	9.1	-21.6
COc1ccc([N+](=O)[O-])cc1NC(=S)Nc1ccccc1	?	-8.7%	-21.5%	9.5%	3.5	-0.4
CCOC(=O)C(C)N1C(=O)S/C(=C/c2cc(C)n(-c3ccccn3)c2C)C1=O (centres undefined)	6.7%[12.7 µM]	?	56.2µM*	-31.3%	-9.7	-13.3
CC(C)(C)C(=O)[C@@H]1[C@@H]2C(=O)N(C3CCCCC3)C(=O)[C@@H]2[C@H]2c3ccccc3C=CN12	10µM*	-15.1%	?	46.0%	-14.8	-14.0
CCOC(=O)c1ccccc1-c1cn2cc(Cl)ccc2n1	-4.1%	-18.1%	-14.8%	12.5%	-0.9	8.2
O=c1[nH]c2ccccc2c2nc3ccccn3c12	-28.1%	-31.7%	-2.7%	9.3%	?	?
S=c1[nH]c(-c2ccccc2)cn1/N=C/c1ccncc1	1.58µM*	-21.6%	0.708µM*	-23.9%[57 µM]	-6.2	16.8
